FBA Mtb inh – Mtb fructose-bisphosphate aldolase inhibition; inhibition, % at 1 µM; P9WQA3; actives 2.3% (n = 360,000); purified M. tuberculosis FBA, fluorescence read-out;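 also: 0% = vehicle and 100% = reference inhibitor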
Target sequence (P9WQA3 whole entry, looked up): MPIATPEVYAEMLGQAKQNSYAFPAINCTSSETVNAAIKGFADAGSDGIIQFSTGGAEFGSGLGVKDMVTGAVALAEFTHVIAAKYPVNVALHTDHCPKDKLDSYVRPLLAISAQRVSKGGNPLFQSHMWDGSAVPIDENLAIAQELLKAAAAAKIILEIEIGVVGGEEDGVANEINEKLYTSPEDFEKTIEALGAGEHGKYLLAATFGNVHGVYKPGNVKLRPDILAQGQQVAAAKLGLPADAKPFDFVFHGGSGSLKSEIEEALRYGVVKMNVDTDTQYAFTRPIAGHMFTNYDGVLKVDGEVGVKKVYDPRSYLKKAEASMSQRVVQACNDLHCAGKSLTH
BoNT F protease – BoNT F light chain protease inhibition; Multiplex microsphere protease cleavage assay, flow cytometry; actives 0.22% (n = 360,000); AID 588497; inhibition, % at 10 µM; in the data active = inhibition above about 35%, passing the limit was not always enough; inconclusive = no clear call, values can overlap the other calls; also: plate controls were buffer without enzyme for full effect and enzyme alone for no effect
BoNT-A LC inh2 – inhibitors of Botulinum neurotoxin A light chain protease | actives 0.17% (n = 360,000) | multiplex microsphere protease substrate cleavage, flow cytometry | AID 588499 | inhibition, % at 10 µM; in the data active = inhibition above about 30%; inconclusive = no clear call, values can overlap the other calls; also: plate controls were buffer without enzyme for full effect and enzyme alone for no effect
GDH-TPI counter-1 – inhibits GDH-TPI coupling enzymes, artifact for Mtb FBA screen. inhibition, % at 4.8 µM. GDH-TPI coupled enzyme counterscreen, NADH absorbance. actives 1.2% (n = 360,000); in the data active = inhibition above about 30%;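 also: 0% = DMSO wells and 100% = wells lacking the enzyme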
Anthrax LF prot – blocks Bacillus anthracis lethal factor protease; actives 0.12% (n = 360,000); P15917; multiplex microsphere protease cleavage assay, LF; AID 588501; inhibition, % at 10 µM; in the data active = inhibition above about 30%; inconclusive = no clear call, values can overlap the other calls; also: plate controls were buffer without enzyme for full effect and enzyme alone for no effect
Bead autofluor – compound fluorescence in toxin protease inhibitor counterscreen. AID 624483. actives 3.1% (n = 360,000). fluorescence intensity (no concentration beside the values). compound autofluorescence counterscreen, microsphere flow cytometry; active compounds read high; in the data active = fluorescence intensity above about 16000; inconclusive = no clear call, values can overlap the other calls
Mtb FBA inh conf – confirmation of M. tuberculosis fructose-bisphosphate aldolase inhibitors; shares compounds with FBA Mtb inh; purified M. tuberculosis FBA, fluorescence read-out; inhibition, % at 1 µM; actives 78% (n = 5,600);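 also: 0% = vehicle wells and 100% = reference inhibitor wells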
GDH-TPI counter-2 – counter-screen for M. tuberculosis FBA inhibitors: GDH-TPI coupled enzyme inhibition | shares compounds with FBA Mtb inh | inhibition, % at 1 µM | actives 81% (n = 5,600) | GDH-TPI coupled enzyme counterscreen, fluorescence; in the data active = inhibition above about 10%
Numbers without * were called inactive; u = inconclusive; x = not tested or not shown; + = active, no number. A selection: hits, their analogues and other compounds. The true share with any hit is near 6.7%. Rule as the data show it, unless noted: active = inhibition above about 27%; inactive = the rest.

SMILES	FBA Mtb inh	BoNT F protease	BoNT-A LC inh2	GDH-TPI counter-1	Anthrax LF prot	Bead autofluor	Mtb FBA inh conf	GDH-TPI counter-2
Cn1cnnc1SCC(=O)NCCC(c1ccccc1)c1ccccc1	1	-8	0	0	-1	2429	x	x
COC(=O)C1=CN(Cc2cccs2)C=C(C(=O)OC)C1c1cccc(OC)c1OC	53*	-9	1	9	5	10163	82*	75*
CCOC(=O)N1CCN(C(=O)NC23CC4CC(CC(C4)C2)C3)CC1	-1	3	0	-5	1	2777	x	x
COc1ccc(NS(=O)(=O)c2ccc(S(=O)(=O)N3CCOCC3)cc2)cc1	45*	-1	0	1	1	4276	149*	102*
COc1ccc(C2=NN(c3ccccc3)C(c3cn(CCC(=O)O)nc3-c3ccccc3)C2)cc1 (stereo unspecified)	108*	0	0	9	3	4484	23	19*
c1ccc(-c2cc3ccccc3[nH]2)cc1	60*	-14	0	5	-3	5727	114*	93*
Cc1cc(OCC(=O)NCc2ccncc2)c2c(C)cc(=O)oc2c1	79*	3	2	17	0	5491	40*	39*
O=C1Nc2ccc(S(=O)(=O)NCC3CCCO3)c3cccc1c23 (stereo unspecified)	50*	0	1	3	-4	4712	47*	31*
Cc1onc(-c2ccccc2Cl)c1C(=O)NCC(=O)O	-1	0	0	-13	-8	9391	x	x
Cc1cc(=O)oc2cc(OCC(=O)N3CCOCC3)c(Cl)cc12	109*	-5	0	17	-2	3524	+	+
CCOC(=O)c1c(NC(=O)CSC(=S)N(C)C)sc(C)c1C	-3	-5	-1	-5	1	2225	x	x
COc1cc(OC)cc(C(=O)NCc2ccc3c(c2)OCO3)c1	-1	u	-1	3	9	3997	x	x
CC(C)Cc1nc(SCC(=O)N2CC(C)OC(C)C2)c2c(=O)n(C)c(=O)n(C)c2n1 (stereo unspecified)	0	-4	-2	0	-2	4666	x	x
COCCCNC(=O)C1CCCN(S(C)(=O)=O)C1 (stereo unspecified)	0	-26	-2	3	-1	2113	x	x
CCCCn1nc(NS(=O)(=O)c2cccc3nonc23)c2cc3cccc(C)c3nc21	-4	0	0	-3	4	5721	x	x
C/C(N)=C(/C#N)C(=O)CSc1nc2scc(-c3ccc(F)cc3)c2c(=O)n1C	-4	-4	0	-1	0	3226	x	x
O=C(OCCCN1CCCCC1)c1ccc(O)cc1	3	-23	0	4	-4	5888	x	x
CCOC(=O)c1[nH]c2ccc(OC)cc2c1NC(=O)CN1CCC2(CC1)OCCO2	47*	-8	1	10	-9	3078	134*	104*
O=C(NC1CCC(O)CC1)c1cc(-c2ccco2)nc2ccccc12 (stereo unspecified)	62*	-5	0	3	-1	4405	53*	38*
CCOC(=O)C1C(c2ccccc2)C(C(=O)OCC)C1c1ccccc1 (stereo unspecified)	-4	-7	0	3	1	9355	x	x
O=C(CSc1ccc(Cl)cc1)Nc1cccc(-c2nc3ccccc3[nH]2)c1	35*	2	1	17	0	1987	+	+
COc1ccc(-n2c(CNC(=O)COc3ccccc3)n[nH]c2=S)cc1	-2	5	0	-9	-11	4621	x	x
O=C(NC1CCCCCC1)c1cc(S(=O)(=O)N2CCC3(CC2)OCCO3)ccc1F	-3	-1	-1	4	-2	7724	x	x
COC(=O)C1=CN(c2ccc(OC)cc2)C=C(C(=O)OC)C1c1cccc(F)c1	26	u	-1	-1	-1	4257	x	x
CCc1cc(=O)oc2cc(C)cc(OCC(=O)NCCc3c[nH]c4ccccc34)c12	9	7	0	6	-4	5579	x	x
COc1ccc2oc(=O)c(C(=O)NC(C)c3ccccc3)cc2c1 (stereo unspecified)	44*	u	-15	12	-7	3156	142*	87*

Assay outcomes (PubChem BioAssay)
